Source: PubChem BioAssay (EPA / NIEHS)
Where “and” joins values, the source holds several entries; their conditions need not be identical. Equal values may be shown once. Calls of active or inactive are those of the source. The calls were made as follows: active = hit-call score of the fitted dose curve at least 0.9, where 1 is the maximum; inactive = score below 0.9.

Read-out: Interferon-gamma inducible Protein 10 (IP10), CXCL10 (gene 3627)
Test: BSK_KF3CT_IP10: BioMAP Diversity Plus: KF3CT Assay for Interferon-gamma inducible Protein 10 (IP10) Biomarker Activity (AID 2283068)
Conditions: primary human keratinocytes with fibroblasts; actives raise or lower the signal
Description: BSK_KF3CT is a cell-based, multiplexed-readout assay that uses keratinocytes and foreskin fibroblasts, a human skin primary cell co-culture, with measurements taken at 24 hours after chemical dosing in a 96-well plate.BSK_KF3CT_IP10 is an assay component measured in the BSK_KF3CT assay. It measures IP-10 antibody related to regulation of gene expression using ELISA technology.Data from the assay component BSK_KF3CT_IP10 was analyzed into 1 assay endpoint. This assay endpoint, BSK_KF3CT_IP10, was analyzed with bidirectional fitting relative to DMSO as the negative control and baseline of activity. Using a type of binding reporter, gain or loss-of-signal activity can be used to understand changes in the signaling as they relate to the gene CXCL10. Furthermore, this assay endpoint can be referred to as a primary readout, because this assay has produced multiple assay endpoints where this one serves a signaling function. To generalize the intended target to other relatable targets, this assay endpoint is annotated to the cytokine intended target family, where the subfamily is chemotactic factor.
The levels of cell surface (or secreted, indicated by the prefix "s") biomarker endpoints were measured by ELISA. Overt cytotoxicity to cells in confluent adherent cultures (all systems other than the BT system) was assessed by measuring total protein levels using sulforhodamine B (SRB) staining in parallel cultures at the time of biomarker measurements, indicated as SRB endpoints. For proliferation assays for adherent cell types, individual cell types are cultured at sub-confluence and relative cell numbers quantified by SRB staining at time points optimized for each system (48 h: 3C and CASM3C systems; 72 h: BT and HDF3CGF systems; 96 h: SAg system). SRB was performed by staining cells with 0.1% SRB after fixation with 10% TCA and reading wells at 560 nm.Viability and proliferation of PBMC (T cells) was quantified by Alamar Blue reduction for the SAg and BT systems. For PBMC viability (referred to as PBMC Cytotoxicity within the assay endpoint names), cells were plated (75,000/well in a 96-well plate) and then chemical samples added for 1 h before addition of activators, SEB and TSST-1 (20 ng/mL final concentration each). Cells were incubated for 90 h. Then, Alamar Blue (20 uL/well) (Invitrogen, Cat DAL1100) was added for 6 h, and the plates were read with a fluorescence microplate reader at 546/580 nm (excitation/emission). For PBMC proliferation, cells were plated and activated as above but incubated for only 16 h prior to addition of Alamar Blue. Plates were read after 6 h.

| Structure (SMILES) | outcome | AC50 |
| --- | --- | --- |
| Nc1cccc2ccccc12 | inactive |  |
| CN(C)N=O | inactive |  |
| ClC1=C(Cl)[C@]2(Cl)[C@H]3[C@H]([C@H]4C=C[C@H]3C4)[C@@]1(Cl)C2(Cl)Cl | inactive |  |
| ClCC(Cl)CCl | inactive |  |
| Cn1sc(Cl)cc1=O | inactive |  |
| O=C(Nc1ccc2[nH]ccc2c1)c1cc2cc(F)ccc2n1Cc1cccc(F)c1 |  | 7.21 µM (active) |
| CC1(C)Cc2cccc(O)c2O1 | inactive |  |
| NC(=S)Nc1ccccc1 | inactive |  |
| C=CC(=O)OCCCCCC(C)C | inactive |  |
| CC(C)(C)c1cc(O)ccc1O |  | 30.1 µM (active) |
| CC(C)(C)CC(C)(C)c1ccc(O)cc1 |  | 10.1 µM (active) |
| O=C(O)C(F)(F)C(F)(F)C(F)(F)C(F)(F)C(F)(F)C(F)(F)C(F)(F)C(F)(F)C(F)(F)C(F)(F)F |  | 6.91 µM (active) and 5.45 µM (active) and 5.25 µM (active) |
| COC[C@H](C)N(C(=O)CCl)c1c(C)csc1C | inactive |  |
| COc1cc(-c2ccc(N)c(OC)c2)ccc1N | inactive |  |
| CC(C)(c1ccccc1)c1ccc(O)c(C(C)(C)c2ccccc2)c1 |  | 3.1 µM (active) |
| O=c1[nH]c(=O)[nH]c(=O)[nH]1 | inactive |  |
| ClC(Cl)=C(Cl)C(Cl)=C(Cl)Cl |  | 36.3 µM (active) |
| CCCCC(CC)CO[N+](=O)[O-] (stereo not given) |  | 30.2 µM (active) |
| COc1cc(OC)nc(NC(=O)NS(=O)(=O)c2ncccc2C(=O)N(C)C)n1 | inactive |  |
| Oc1c(I)cc(I)cc1I |  | 23 µM (active) |

| Structure (SMILES) | outcome | AC50 |
| --- | --- | --- |
| C[C@]12CCC(=O)C[C@@H]1CC[C@@H]1[C@@H]2CC[C@]2(C)[C@@H](O)CC[C@@H]12 | inactive |  |
| O=Cc1cccc(Oc2ccccc2)c1 | inactive |  |
| C=C(C)C(=O)[O][Sn]([CH2]CCC)([CH2]CCC)[CH2]CCC |  | 0.181 µM (active) |
| CC(C)CCCCCCOC(=O)c1ccccc1C(=O)OCCCCCCC(C)C | inactive |  |
| O=C(O)CCC(F)(C(F)(F)F)C(F)(F)F | inactive |  |
| C[C@@H]1C[C@@H]([C@H](O)CC2CC(=O)NC(=O)C2)C(=O)[C@@H](C)C1 |  | 12.9 µM (active) |
| O=S(=O)(c1ccc(Cl)cc1)c1ccc(Cl)cc1 | inactive |  |
| CCN1CCC2(CC1)COc1cc3c(cc12)N(C(=O)c1ccc(-c2ccc(-c4nnc(C)o4)cc2C)cc1)CC3 |  | 28.4 µM (active) |
| CCOC(=O)/C=C(C)/C=C/C[C@@H](C)CCCC(C)C |  | 33.4 µM (active) |
| O=[N+]([O-])c1ccc(O)c([N+](=O)[O-])c1 | inactive |  |
| O=[N+]([O-])c1ccc2c3c(cccc13)CC2 | inactive |  |
| Oc1cccc2cccnc12 |  | 2.55 µM (active) |
| CCSC(C)CC1CC(=O)C(C(CC)=NOC/C=C/Cl)=C(O)C1 (stereo not given) | inactive |  |
| NC(=O)O | inactive |  |
| CCOP(=S)(OCC)Oc1ccc(S(C)=O)cc1 (stereo not given) | inactive |  |
| O=C(O)C(Cl)(Cl)Cl | inactive |  |
| CC(=O)[O][Hg][c]1ccccc1 |  | 0.148 µM (active) |
| COC(=O)Cc1ccccc1 | inactive |  |
| BrCCBr | inactive |  |
| O=C(OC1CCCCC1)c1ccccc1C(=O)OC1CCCCC1 | inactive |  |
